Measurements: PubChem BioAssay

These compounds were tested against Albumin (Bos taurus) (UniProt P02769) (assay: compounds binding labelled BSA control protein – biochemical, small-molecule microarray, Alexa647 label, 635/667 nm fluorescence, artefact control for SMM control protein annotation, profiling panel (AID 1118;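 also: score merges 667 nm emission intensity and signal-to-noise per printed compound spot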)). Conditions: BSA-A647 binding, fluorescence 635 nm, higher = more signal.
Albumin (Bos taurus), sequence (P02769 whole entry, looked up): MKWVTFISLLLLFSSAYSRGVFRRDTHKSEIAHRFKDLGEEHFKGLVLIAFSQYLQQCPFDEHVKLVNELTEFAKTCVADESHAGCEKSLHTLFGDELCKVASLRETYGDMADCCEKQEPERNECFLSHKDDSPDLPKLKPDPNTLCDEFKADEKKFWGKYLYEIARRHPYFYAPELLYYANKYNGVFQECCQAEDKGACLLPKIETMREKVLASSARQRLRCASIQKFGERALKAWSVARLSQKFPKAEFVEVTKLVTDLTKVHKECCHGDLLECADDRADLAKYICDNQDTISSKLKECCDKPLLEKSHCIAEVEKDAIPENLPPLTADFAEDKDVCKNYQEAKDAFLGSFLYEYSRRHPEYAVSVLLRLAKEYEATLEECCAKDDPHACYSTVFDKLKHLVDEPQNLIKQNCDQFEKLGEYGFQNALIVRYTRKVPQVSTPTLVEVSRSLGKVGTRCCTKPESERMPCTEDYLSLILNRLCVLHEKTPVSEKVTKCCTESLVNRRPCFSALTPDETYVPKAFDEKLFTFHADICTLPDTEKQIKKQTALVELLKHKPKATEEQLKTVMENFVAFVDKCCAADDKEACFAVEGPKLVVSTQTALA

Compound | composite z-score
CC(C)CCN1CCc2nc(COc3ccccc3)c3c(c2C1)CO[C@@H](C)C3 | 0.536
O=C(NN=C1C[C@@H](O)[C@@H](O)[C@@H]2[C@@H]3C(=O)N(Cc4ccccc4)C(=O)[C@@H]3CC[C@@H]12)OCc1ccccc1 | -0.225
CO[C@@H]1COC(=O)[C@@H](C)COC(=O)[C@@H](C)NC(=O)CC=C[C@@H]1C | -0.647
CO[C@@H]1COC(=O)CC=C[C@@H](C)[C@@H]2C=C[C@H](O)[C@@H](COC(=O)CC=C[C@H]1C)O2 | -0.806
COC(=O)[C@@H]1CC[C@H](C)[C@@H](c2ccc(C)cc2)N1C(=O)c1ccc(C=NO[C@H](C)c2cn([C@H](CO)Cc3ccccc3)nn2)cc1 | 0.279
CCC=CCCC(OC(=O)c1ccc(Br)cc1)C1=CCCCC1=O (configuration not stated) | 0.231
CO[C@H]1COC(=O)[C@@H](C)COC(=O)[C@H](COCc2ccccc2)NC(=O)CC=C[C@H]1C | -1.04
CCOC(=O)CCN1C(=O)[C@H]2[C@H]3[C@H](O)[C@H](O)CC(=NOCC(C)C)[C@H]3CC[C@H]2C1=O | 0.345
C#CCCCON=C1C[C@@H](O)[C@@H](O)[C@@H]2[C@@H]3C(=O)N(CC)C(=O)[C@@H]3CC[C@@H]12 | -0.171
CON=C1[C@H]2CCn3c(=O)n(-c4ccccc4)c(=O)n3[C@H]2[C@H](O)[C@@H]2O[C@H]12 | 0.103
CC(C)=CCCC(C)=CCON=C1C[C@@H](O)[C@@H](O)[C@@H]2[C@@H]3C(=O)N(C(C)(C)C)C(=O)[C@@H]3CC[C@@H]12 | 0.0038
CC(C)(C)N1C(=O)[C@H]2[C@H]3[C@H](O)[C@H](O)CC(=O)[C@@H]3CC[C@H]2C1=O | 0.061
